This is a sample that favours compounds with a hit; in the whole collection about 9.2% have one here.
ELG1 genotox: induces genotoxicity in HEK293T cells with luciferase-tagged ELG1. HEK293T ELG1-luciferase reporter, luminescence, 16 h. Potency, µM (series often up to 46 µM), for inactives: at the highest dose activity change, positive = activation, most hits filed as activators. actives 1.3% (n = 330,000); further: % of control where 0% means no effect; nearly all actives have a fitted effect of over 60% in size
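Genotoxic stress is detected as increased luminescence from luciferase-tagged ELG1 in HEK293T cells, measured with ONE-Glo after a 16 hr treatment at 37 °C.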
Rab9 prom act: activators of Rab9 promoter | Huh7 Rab9 promoter-luciferase reporter, luminescence, 24 h | Potency, µM (series often up to 9.22 µM), without a hit: at the highest dose activation, negative = inhibition, usual class: activators | actives 2.8% (n = 320,000) | AID 485297; further: % of control where 0% means no effect; nearly all actives have a fitted effect of over 60% in size
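Huh7 reporter line, Rab9 promoter upstream of luciferase. Compound exposure 24 h at 37 °C in reduced-serum medium with 10% FBS. Read-out: luminescence.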
FLuc modulator: firefly luciferase modulation, counter-screen for miR-21 project. AID 588342. P08659. actives 6.9% (n = 360,000). Potency, µM (titrated, usually from 57.5 µM), for the others: top-dose activity change, negative = inhibition, hits mostly inhibitors. purified FLuc, Km substrates, luminescence inhibition;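 further: plate controls were vehicle for no effect and reference inhibitor for full effect; nearly all actives have a fitted effect of over 55% in size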
Target sequence (P08659 whole entry, looked up): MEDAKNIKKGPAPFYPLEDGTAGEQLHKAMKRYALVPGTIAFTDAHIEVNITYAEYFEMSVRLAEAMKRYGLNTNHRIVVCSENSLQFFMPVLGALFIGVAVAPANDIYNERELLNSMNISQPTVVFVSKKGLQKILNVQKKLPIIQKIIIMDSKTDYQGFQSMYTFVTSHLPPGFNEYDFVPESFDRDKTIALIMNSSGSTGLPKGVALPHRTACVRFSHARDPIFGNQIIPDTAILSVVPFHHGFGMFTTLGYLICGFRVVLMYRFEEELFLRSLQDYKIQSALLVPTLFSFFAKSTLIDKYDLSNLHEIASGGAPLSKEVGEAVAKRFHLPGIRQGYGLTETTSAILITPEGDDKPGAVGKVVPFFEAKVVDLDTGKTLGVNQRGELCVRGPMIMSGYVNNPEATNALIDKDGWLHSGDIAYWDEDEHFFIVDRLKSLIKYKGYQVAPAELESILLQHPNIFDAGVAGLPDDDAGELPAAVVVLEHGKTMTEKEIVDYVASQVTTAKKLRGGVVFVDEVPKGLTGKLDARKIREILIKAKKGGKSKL
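Purified P. pyralis luciferase, 10 nM final, with Km-level 10 uM D-luciferin and 10 uM ATP in 50 mM Tris acetate pH 7.5, 10 mM Mg acetate, 0.01% Tween-20, 0.05% BSA; 6-point qHTS titration about 60 µM downward; luminescence read.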
SMN2 splice up: increases expression of the SMN2 splice variant. HEK293 SMN2-luciferase splicing reporter, luminescence, 30-36 h. AID 1458. actives 2.8% (n = 210,000). Potency, µM (doses to about 46.1 µM), for inactives: at the highest dose activity change, positive = activation, hits mostly activators; further: % of control where 0% means no effect; nearly all actives have a fitted effect of over 55% in size
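HEK293 cells carry an SMN2 minigene-luciferase reporter in which exon 7 inclusion puts luciferase in frame. Cells were seeded at 2000 cells/well, attached for 10-12 hours, then exposed to compounds for 30-36 hours at 37C before ONE-Glo luminescence.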
NPC1 promoter act: activators of NPC1 promoter; Huh7 NPC1 promoter luciferase reporter, 24 h; Potency, µM (titrated, usually from 9.22 µM), for inactives: top-dose activation, usual class: activators; actives 2.4% (n = 320,000); AID 485313; further: % of control where 0% means no effect; nearly all actives have a fitted effect of over 60% in size
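Stably transfected Huh7 (NPC1 promoter→luciferase), 1500 cells/well in Opti-MEM + 10% FBS, 2 h settle, then compound 24 h at 37 °C. Luminescence after 10 min with Amplite reagent.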
ELG1 repair inh: blocks ELG1-dependent DNA repair in HEK293T cells; HEK293T ELG1-luciferase reporter, luminescence, 16 h; DNA damage induced by 5-fluorouridine; Potency, µM (top dose mostly 46.1 µM), without a hit: at the highest dose activity change, negative = inhibition, usual class: inhibitors; actives 2.3% (n = 330,000); further: on the % scale 0 is the no-effect control and ±100 the full control effect; nearly all actives have a fitted effect of over 55% in size
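5-Fluorouridine DNA damage + compound/DMSO, 2,000 cells/well, 16 h, 37 °C/5% CO2. ONE-Glo, 30 min RT, luminescence. Readout = decrease in reporter signal.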
* = called active by the depositor; ? = inconclusive; . = no result given; [ ] = remark or other dose. The call rests on the fitted dose curve; in most records, active means well fitted curve in the direction sought with a large enough effect; inconclusive means small, poorly fitted or top-dose-only effect, or another doubt; inactive means no such curve, though single readings can be large; an effect the other way counts as inactive or inconclusive. Potency means the concentration at half of the fitted maximal effect.

SMILES | ELG1 genotox | Rab9 prom act | FLuc modulator | SMN2 splice up | NPC1 promoter act | ELG1 repair inh
COc1ccc(NC(=O)c2ccc(OC(F)F)cc2)cc1Cl | ? | 2.5µM* | 2.7µM* | 11µM* | 2µM* | ?
Cc1noc(C)c1-c1ccc2ncnc(NCc3ccccc3)c2c1 | . | . | . | 2.8µM* | . | .
Cc1cc(NC(=O)c2cccc(Oc3ccccc3)c2)n[nH]1 | ? | 0.89µM* | 6.7µM* | ? | 2.8µM* | ?
CCOC(=O)c1c(N)sc2c1CCC(CC)C2 (stereo not given) | 8% | -2% | ? | -15% | -1% | 13%
NC(=O)COC(=O)CSc1ccc2ccccc2c1 | 2% | 6% | ? | 0% | 3% | -1%
COc1ccc(NC(=O)c2ccc(Br)o2)cc1 | ? | ? | 9.5µM* | 14µM* | ? | ?
Nc1ncnc2c1ncn2[C@@H]1O[C@H](CO)[C@H](O)[C@H]1O | . | . | . | 3% | . | .
Nn1c(SCC(=O)NC(=O)Nc2ccc3c(c2)OCCO3)nnc1C1CC1 | 14% | ? | 19µM* | ? | 21% | ?
Cc1c(C(=O)Nc2cccc(Cl)c2)oc2ccc(S(=O)(=O)N3CCC4(CC3)OCCO4)cc12 | 1% | -6% | -4% | -12% | -27% | 9.2µM*
O=C(CCCN1C(=O)c2cccc3cccc(c23)C1=O)N1CCN(c2ccccc2O)CC1 | -10% | -3% | 2% | -8% | 4% | 10µM*
CC(=O)c1cccc(NC(=O)c2c(C)nn(-c3ccccc3)c2Cl)c1 | -5% | 11% | ? | -6% | 21% | ?
COCCCNC(=O)C[C@H]1C[C@H](C(=O)N2CCCCC2)[C@@]2(C)c3[nH]c4cc(-c5ccco5)ccc4c3CCN2C1=O | -4% | . | . | . | . | -26%
CCN(CC)C(=O)c1cc(-c2ccc(Cl)cc2)on1 | . | . | 13µM* | 10µM* | . | .
C[C@@H](C(=O)Nc1ccc2c(c1)OCO2)n1c(=O)[nH]c2ccccc2c1=O | 3% | 5% | 4% | . | -5% | 12%
O=C(Nc1ccon1)c1sc2cc(Cl)ccc2c1Cl | -10% | -1% | 2% | . | -21% | -24%
Cc1cc(C)c(Cn2c(C)c(CNCc3ccccc3C)c(C(=O)O)c2C)c(C)c1 | . | . | 1% | 9% | . | .
Cn1cc(C(=O)O)c(=O)c2cc(S(=O)(=O)N3CCCCC3)ccc21 | . | . | -3% | . | . | .
Cc1cnc(C(=O)Nc2nccs2)cn1 | 24% | 3.2µM* | ? | 8% | ? | ?
O=C(CN(C(=O)CCC(=O)Nc1nccs1)C1CCCC1)NCc1ccc2c(c1)OCO2 | -3% | -2% | -2% | 14% | -4% | -3%
c1ccc2sc(N3CCN(Cc4ccc5c(c4)OCO5)CC3)nc2c1 | . | . | . | -3% | . | .
CC(NC(=O)/C=C/c1cnc2ccccc2n1)C12CC3CC(CC(C3)C1)C2 (stereo not given) | -1% | 0% | -1% | -36% | -8% | ?
CCCc1ccc(/C=C2\C(=O)c3ccccc3C(O)=C2C(=O)OCC)cc1 | ? | 2% | 3.4µM* | 10µM* | 16% | ?
NC(=O)NC(N)=O | . | . | . | -19% | . | .
CCOc1ccc(NC(=O)c2ccccc2OCC(=O)c2ccccc2)cc1 | 15% | ? | 2.1µM* | -12% | 23% | -17%
CSc1ncccc1C(=O)OCC(=O)NC(C)(C)C | 2% | -3% | 5% | 1% | -1% | -9%
SMILES | ELG1 genotox | Rab9 prom act | FLuc modulator | SMN2 splice up | NPC1 promoter act | ELG1 repair inh
CCCSc1ccc(C(=O)Nc2ccc(Cl)cc2)cn1 | ? | 3% | ? | -2% | -1% | 0%
O=c1c2cc(-c3ccccc3)sc2nc2n1N=C(c1ccccc1)CS2 | 17% | 1.8µM* | 1.9µM* | . | 2µM* | ?
COc1cccc(C(=O)N/N=C(/c2ccccc2)c2ccccn2)c1 | 0% | -16% | 19µM* | -53% | -18% | 23%
CCOc1ccc(NC(=O)CC2Nc3cccc4cccc(c34)NC2=O)cc1 (stereo not given) | . | . | ? | -5% | . | .
O=C(O)Cc1ccc(NC(=O)c2cccc(NC(=O)c3ccco3)c2)cc1 | 4% | -2% | 17µM* | . | -3% | 6%
COc1ccc2c(c1)CC(C(=O)NCCc1ccc(S(N)(=O)=O)cc1)CO2 (stereo not given) | . | . | 5% | . | . | .
CC(=O)N1CCC(=NNc2nc3ccccc3s2)CC1 | 11% | 4µM* | 17µM* | 10% | 26% | ?
CCOC(=O)c1ccccc1N/C=C/C(=O)c1cccs1 | 2% | ? | ? | . | 11% | 6%
CCOc1ccc(/C=N/N2C(C)CCCC2C)cc1 (stereo not given) | 18% | 1%[1.84 µM] | ? | . | -4% | ?
CCc1cc2c(COC(=O)c3cccc(NS(C)(=O)=O)c3)cc(=O)oc2cc1O | -32% | 1% | 6% | . | 2% | ?
CCc1ccc2c(c1)c(=O)c(S(=O)(=O)c1ccc(Cl)cc1)cn2CC | . | . | -12% | -8% | . | .
O=C(O)c1sc2cccc(Cl)c2c1Cl | -1% | 2% | 5.4µM* | . | 0% | ?
O=C1/C(=C\c2cccs2)Sc2ccc3ccccc3c21 | 3.7µM* | 20% | 0.6µM* | 15%[1.84 µM] | -3% | ?
Nc1n[nH]c(=S)n1/N=C1/C(=O)Nc2ccccc21 | 0% | -2% | 15µM* | 6% | 0% | -19%
COc1cccc(NC(=O)c2ncc(Cl)c(Cl)c2Cl)c1 | -3% | 4% | 5.4µM* | 26% | 13% | ?
O=C(c1ccco1)N1CCN(c2ccc(Cl)cc2)CC1 | ? | ? | 17µM* | 11µM* | ? | ?
Cc1ccc(-n2nc3c(N4CCC(C(=O)NC5CCCCC5)CC4)nnc(C)c3c2C)cc1 | . | . | -7% | . | . | .
CCNc1nc2c(c(=O)n(Cc3ccccc3)c(=O)n2C)n1Cc1ccccc1 | 1% | -1% | 3% | -2% | 0% | 13µM*
COc1cc(C(=O)Nc2ccc(C)cn2)c([N+](=O)[O-])cc1OC | 2% | -1% | 0% | 3% | -9% | 8%
O=C(NC1CCCC1)c1ccc(CSc2nc3cccnc3n2Cc2ccc(F)cc2)cc1 | . | . | -8% | . | . | .
CCN(CC)c1ccc(NC(=O)c2ccco2)c(C)c1 | ? | 1% | -19% | -5% | 10% | ?
COc1ccc(/C=C2\C(=O)OCc3cc(OC)c(OC)cc32)cc1OC | 18% | -12% | 13µM* | 12% | 3% | 1%

Compound activity as filed in PubChem BioAssay.
